An excerpt weighted towards active compounds, which were near 1.2% of everything screened.
HTT ATP protect – qHTS Multiplex Assay to Identify Dual Action Probes in a Cell Model of Huntington: Cytoprotection (ATP). PC12 HTT-Q103 induced, cytoprotection, ATP luminescence, 40 h. Potency, µM (titrated, usually from 56.4 µM), actives largely listed as activators. hit rate 0.14% among 230,000. AID 1471, 2008; further: nearly all actives have a fitted effect of over 45% in size
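Huntington model: PC12 line, ecdysone-inducible HTTQ103 exon1–GFP, tebufenozide 100 nM. Test articles in a dose series. Endpoint luminescence from cellular ATP.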
HTT aggregate – qHTS Multiplex Assay to Identify Dual Action Probes in a Cell Model of Huntington: Aggregate Formation (GFP); PC12 HttQ103-GFP aggregates, Acumen cytometry, 40 h; Potency, µM (titrated, usually from 46.1 µM), hits mostly inhibitors; hit rate 1.1% among 220,000; further: nearly all actives have a fitted effect of over 60% in size
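Aggregates are detected as GFP objects 1–25 µm with signal 6 STDEV over background in lysates of induced PC12 cells. These carry Huntingtin exon 1 with 103 glutamines fused to GFP under an ecdysone promoter; compounds titrated.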
PKM2 activator – qHTS Assay for Activators of Human Muscle isoform 2 Pyruvate Kinase; Pyruvate kinase PKM (Homo sapiens), P14618; purified PKM2, Kinase-Glo ATP luminescence, activation; response scale: 0% is enzyme alone, no compound; Potency, µM (titrated, usually from 57.5 µM), usual class: activators; hit rate 0.34% among 260,000; AID 1631, 2009; further: nearly all actives have a fitted effect of over 55% in size
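Purified hPK-M2 (>95% pure) converted ADP (0.1 mM final) to ATP with 0.5 mM PEP in 50 mM imidazole pH7.2, KCl, MgCl2, Tween 20, BSA; 1 h at room temperature. ATP detected by Kinase-Glo luminescence.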
GLA spleen mod – qHTS Assay for Inhibitors and Activators of Human alpha-Galactosidase From Spleen Homogenate; Alpha-galactosidase A (Homo sapiens), P06280; human spleen homogenate, 4MU-alpha-Gal fluorescence, 40 min; Potency, µM (top dose mostly 80 µM), hits mostly inhibitors; hit rate 0.008% among 240,000
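Inhibition or activation of alpha-galactosidase in human spleen homogenate is scored by 4-MU fluorescence after 40 min at 37C, pH 5.0, with 1 mM substrate. AC50s come from concentration-response fitted to the Hill equation.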
GLA inh pH 4.5 – qHTS Assay for Inhibitors of Human alpha-Galactosidase at pH 4.5; activity change, negative = inhibition, % at 105 µM; purified enzyme, 4-MU-alpha-Gal fluorescence, pH 4.5; 230,000 tested, under 10 active; AID 1467, 2008; Alpha-galactosidase A (Homo sapiens), P06280
Target sequence (P06280 whole entry, looked up): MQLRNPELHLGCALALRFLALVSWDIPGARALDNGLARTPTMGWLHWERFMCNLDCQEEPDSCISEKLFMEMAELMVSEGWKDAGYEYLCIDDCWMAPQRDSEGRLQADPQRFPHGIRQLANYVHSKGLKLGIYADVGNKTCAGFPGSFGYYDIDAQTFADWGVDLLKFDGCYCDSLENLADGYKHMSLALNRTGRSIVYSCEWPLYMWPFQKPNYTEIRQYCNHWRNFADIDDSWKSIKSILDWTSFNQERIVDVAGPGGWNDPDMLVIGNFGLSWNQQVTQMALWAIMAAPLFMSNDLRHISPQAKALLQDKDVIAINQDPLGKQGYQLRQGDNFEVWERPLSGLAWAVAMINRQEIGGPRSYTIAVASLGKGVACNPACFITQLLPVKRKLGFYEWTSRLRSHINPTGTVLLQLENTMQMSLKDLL
A number is an active result; 0 = inactive; ? = inconclusive; - = no result given; [ ] = another dose, or the depositor's remark. The call rests on the fitted dose curve; in most records, active means well fitted curve in the direction sought with a large enough effect; inconclusive means small, poorly fitted or top-dose-only effect, or another doubt; inactive means no such curve, though single readings can be large; an effect the other way counts as inactive or inconclusive.

SMILES	HTT ATP protect	HTT aggregate	PKM2 activator	GLA spleen mod	GLA inh pH 4.5
O=c1nc(N/N=C/c2ccccn2)cn[nH]1	0	8.9µM	0	0	0
O=C(Nc1ccc(Cl)cc1)Nc1nnc(-c2ccncc2)s1	0[10 µM]	?	0	0	0
CC(=O)OCC1OC(c2cc(C)cc(C)c2)C=CC1OC(C)=O (configuration not stated)	0[10 µM]	-	-	0[17.5 µM]	-
COc1ccccc1COC(=O)N/C=C/c1ccco1	-	?	18µM	0	?
O=C(c1cccc(F)c1)N1CCC2(CC1)CCN(C(c1ccccc1)c1ccccc1)CC2	0	-	-	0	-
O=c1cc(-c2ccccc2Cl)oc2c([N+](=O)[O-])c(O)cc(O)c12	?	1.8µM	0	0	0
CC(=O)Nc1cn(-c2ccccc2)nc1-c1ccccc1	0	0	0	0	0[21.1 µM]
Cc1ccccc1CN1CCN(CC(=O)NCc2ccccc2)C1=O	4.47µM	0	0	0	0
Nc1c(S(=O)(=O)c2cccs2)c2nc3ccccc3nc2n1CC1CCCO1 (configuration not stated)	-	0.0022µM	0	?	?
CCCCS(=O)(=O)N1C2=NC(C(=O)OC)=C(C(=O)OC)[C@@H]3N(C)c4ccccc4[C@]23C[C@H]1C(=O)OC	0[10 µM]	-	0[11.5 µM]	0[17.5 µM]	0
CC(=O)OC[C@@H]1O[C@H](C/C=N\OC[C@@H](O)[C@H]2O[C@H]3OC(C)(C)O[C@H]3[C@@H]2O)C=C[C@@H]1OC(C)=O	0[10 µM]	-	-	0[17.5 µM]	-
O=S(=O)(c1ccc(F)cc1)N1CCN=C1SCc1cccnc1	0	0	0	0	0
Cc1cccc(Cn2c(SCC(=O)Nc3ccccc3)nc3c2c(=O)[nH]c(=O)n3C)c1	0	0	1.41µM	0	0
CCc1nnc(NC(=O)CSc2nc(C)c3c(c2C#N)CCCC3)s1	0	0	10µM	0	?
Cn1cc(C=C2C(=O)OC3(CCCCC3)OC2=O)c2ccccc21	0[10 µM]	0[9.22 µM]	0	0	0
CCOc1ccc(Nc2ccc([N+](=O)[O-])c3nonc23)cc1	-	-	0	-	-
COc1cc(C2=NOC(C(=O)Nc3cc(C)on3)C2)cc(OC)c1OC (configuration not stated)	0[10 µM]	0[9.22 µM]	0	0	0
O=C(Nc1ccccc1)N1CCCC2(CCNCC2)C1	0	-	-	0	-
Cc1cccc(N(C)S(=O)(=O)c2cc3c(cc2C)n(C)c(=O)c(=O)n3C)c1	-	-	10µM	-	-
O=C1CC(Sc2nnc(-c3ccccc3)o2)C(=O)N1c1ccccc1 (configuration not stated)	0	?	0	0	0
COC(=O)c1c(C)n(-c2ccc(OC)cc2)c2ccc(O)cc12	0	11µM	?	0	0
c1ccc(-c2nc(NCc3ccco3)c3ccccc3n2)nc1	0	17.8µM	0	0	0
COc1ccc(N2CCN(CC(O)c3c[nH]c4ccc(OC)cc34)CC2C)cc1 (configuration not stated)	0	12.6µM	0	?	0
C[C@@H](N)/C(N)=N/O	0[10 µM]	-	-	-	-
CO[C@@H]1/C=C\CC(=O)N[C@@H](C)C(=O)OC[C@H](NS(=O)(=O)c2ccc(C)cc2)[C@H](C)/C=C\CC(=O)OC[C@H]1C	?	-	-	0[17.5 µM]	-
SMILES	HTT ATP protect	HTT aggregate	PKM2 activator	GLA spleen mod	GLA inh pH 4.5
CC(C)NC(=O)Cn1nnc(-c2ccc(Cl)cc2)n1	0[10 µM]	12.6µM	0	0	0
C=C1NC(=O)c2cc(CN(C)c3ccc(C(=O)N[C@@H](CCC(=O)O)C(=O)O)s3)ccc2N1	?	0	-	-	-
CCN(CC)CCn1c(-c2ccccc2)nc2c(NCCOC)nc(C)nc21	0	-	0	0	0
COc1ccccc1NC(=O)CSc1nn2c(=O)c(C)nnc2s1	-	-	0	-	-
O=C(CCc1nc(-c2ccccc2F)no1)Nc1ccc(Oc2ccccc2)cc1	0	4µM	0	0	0
CS(=O)(=O)N1CCC2(CCCN(Cc3ccccc3)C2)CC1	0	-	-	0	-
CCCCCCCCCCCC[n+]1ccc2ccccc2c1	0	7.1µM	-	-	-
COc1ccc(S(=O)(=O)N(C)c2ccc(C(=O)NCc3ccco3)cc2)cc1OC	-	-	0	-	-
N#CC(C#N)=C1C=C2C=C(N3CCCCC3)CCC2CC1 (configuration not stated)	-	10µM	0	0	0
COC(=O)CNC(c1ccccc1)c1cc(Br)ccc1NC(C)=O (configuration not stated)	3.2µM	0[9.22 µM]	0	0	0
Cc1ccc(S(=O)(=O)N[C@H]2COC(=O)C/C=C\[C@H](C)[C@@H](NS(=O)(=O)c3ccc(C)cc3)COC(=O)C/C=C\[C@@H]2C)cc1	0[10 µM]	-	-	0[17.5 µM]	-
Cc1ccc(S(=O)(=O)NC(C)(C)CSc2nncn2N)cc1	?	2.8µM	0	0	0
Cc1ccc(Cn2c(NCCc3ccccc3)nc3c2c(=O)n(C)c(=O)n3C)cc1	0	?	0	0	0
COC(=O)CSC1=C(C#N)C(c2ccccc2F)CC(=O)N1 (configuration not stated)	0[10 µM]	0[9.22 µM]	28µM	0	0
O=C(Nc1cccc(Cl)c1)Nc1nnc(-c2ccncc2)s1	0[10 µM]	13µM	0	0	0
O=C1CC(SC(=Nc2ccccc2)Nc2ccccc2)C(=O)N1c1ccc(Cl)c(Cl)c1 (configuration not stated)	-	0	0	0	0
CN1/C(=C\C(=O)C[n+]2cccc(C(N)=O)c2)C(C)(C)c2ccccc21	0[10 µM]	0	-	0	0
CC(C)[C@@H](CC(=O)N[C@@H]1CCCC[C@H]1C(=O)N[C@H](CC(=O)N[C@@H](CCC(=O)O)CC(=O)O)Cc1ccccc1)NC(=O)C[C@H](CO)NC(=O)[C@@H]1CNCC[C@H]1N	0[1.9 µM]	-	-	0	0
COCCn1c(SCC(=O)N2CCc3ccccc3C2)nc2cc(Cl)ccc2c1=O	-	0	0	0	0

Screening results as filed in PubChem.
